# Reference: PubChem BioAssay (NCATS)
# Results filed as inconclusive are left out. A call without a number means that no potency is given here. Calls of active or inactive are those of the source. The call rests on the fitted dose curve; in most records, active means well fitted curve in either direction with a large enough effect (not every such curve was filed as active); inconclusive means small, poorly fitted or top-dose-only effect, or another doubt; inactive means flat fitted curve, though single readings scatter. Starred links: 1 amine or outer side, 2 acyl side, 3 side chain; linkers in the order of their positions; H or OH if unused. Positions of bridges follow the written chain, without caps; N, C: chain ends. Non-standard residues stand in square brackets, D forms with d. Residues, ends and D or L forms follow the SMILES beside them. *: point of attachment. X1 = NC1=N[C@@H](O)C[C@@H]([C@@H](N[*:1])C(=O)[*:2])N1; ΔAla(Z-3-ureido) = NC(=O)N/C=C(\N)C(=O)O; β3hOrn = NCCC[C@H](N)CC(=O)*; Dap = NC[C@H](N)C(=O)O
# Target: Mitogen-activated protein kinase 10 (Mus musculus) (UniProt Q61831)
# Experiment: JNK3 AlphaScreen Assay (AID 530);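 further: kinase came from lysate of stimulated human HepG2 cells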
# Conditions: JNK3 lysate, c-Jun phosphorylation; series mostly up to 25.6 µM
# Excerpt: NIH Chemical Genomics Center [NCGC]
# NIH Molecular Libraries Screening Centers Network [MLSCN]
# The c-jun N-terminal kinase (JNK) family are serine/threonine protein kinases that phosphorylate c-jun, a component of the transcription factor […] (AP-1). JNK kinases are members of the mitogen-activated protein kinase family including the extracellular regulated kinases and p38 kinases. Three JNK genes (JNK 1, 2, and 3) have been identified in humans so far. JNK1 and JNK2 have a broad distribution and JNK3 is primarily found in neuronal tissues and cardiac myocytes.
# JNK3 has been under consideration as a target for the treatment of neurodegenerative disorders. […] JNK pathway is also involved in pathological process in a mouse model of Parkinson's disease (Xia et al., 2001).
# Given these potential tissue distributions and links to neuroprotection, JNK3 inhibitors should provide useful investigational tools to study the role of this kinase in several diseases including, arthritis, stroke, myocardial infarction, ischemic injury and Parkinson's disease.
# A homogeneous AlphaScreen is developed to measure the activity of JNK3. AlphaScreen is a two bead-based proximity-dependent chemical energy transfer luminescent assay platform. The phosphorylation of a biotinylated c-jun substrate by JNK3 can be detected with an antibody raised against phosphorylated c-jun. This process brings streptavidin donor beads and Protein-A acceptor beads to within a proximity range of <200 nm, and subsequently lead a chemical luminescent reaction upon exciting donor beads with 680 nm laser excitation light. Inhibition of JNK3 activity by small molecules and subsequent decrease in the antibody binding to biotinylated c-jun could attenuate or abolish this chemical luminescent reaction.
# Yang DD, Kuan CY, Whitmarsh AJ, Rincon M, Zheng TS, Davis RJ, Rakic P and Flavell RA (1997) Absence of excitotoxicity-induced apoptosis in the hippocampus of mice lacking the Jnk3 gene. Nature 389:865-870. [PMID: 9349820]
# Herdegen T, Claret FX, Kallunki T, Martin-Villalba A, Winter C, Hunter T, and Karin M (1998) Lasting N-terminal phosphorylation of c-Jun and activation of c-Jun N-terminal kinases after neuronal injury. J.Neurosci. 18:5124-5135. [PMID: 9651196]
# Xia XG, Harding T, Weller M, Bieneman A, Uney JB and Schulz JB (2001) Gene transfer of the JNK interacting protein-1 protects dopaminergic neurons in the MPTP model of Parkinson's disease. Proc.Natl.Acad.Sci.U.S.A. 98:10433-10438.
# NCGC Assay Protocol Summary:
# GST-cJun (1-79) (Stratagene, La Jolla CA, #205145) was biotnylated by PerkinElmer (PerkinElmer-BioSignalInc. Montreal, Canada) and was detectable by the streptavidin Donor beads. Anti-(phospho)cJun (Ser73) antibody was from UpState (Charlottesvilles, VA, #06-659). JNK3-containing lysates were generated from HepG2 cells and pre-activated by interleukin1-beta and tumor necrosis factor alpha. All reagents were stored at -20 C before using. Phosphorylated biotinylated-GST-cJun was recognized by Anti-(phospho)cJun (Ser73) antibody and this process brings acceptor and donor beads together. Therefore JNK3 phosphorylation of cJun can be measured by Alpha reading by EnVision (PerkinElmer, Boston, MA).
# The composition of kinase buffer was (in mM) 20 tris- HCl (pH 7.6) 10 MgCl2, 1 DTT, and 0.1 Na3VO4 and 0.01% Tween-20. Beads were diluted in detection buffer containing (in mM) 20 tris-HCl (pH 7.7), 20 NaCl and 80 EDTA and 0.3% BSA. The assay was performed at room temperature. All compounds were screened as titrations from 0.6 nM to 46 uM final concentration. The assay was performed in 1536-well format (white solid bottom and untreated) as follows:
# Sequence,Parameter,Value,Description
# 1,Reagent,3 uL,Biotin-GST-cJun, Anti-(phospho)cJun and pre-activated JNK3-containing lysates
# 2,Compound,23 nL,Final concentration was 0.6nM to 46uM
# 3,Time,15 minutes,Room Temperature
# 4,Reagent,1 uL,ATP final concentration 10uM
# 6,Reagent,0.5 uL,2ng/well bead mixture
# […]
row,SMILES,Potency
1,COCC(=O)Nc1c(I)c(C(=O)NC[C@@H](O)CO)c(I)c(C(=O)N(C)C[C@@H](O)CO)c1I,inactive
2,CCOC(=O)[C@H](CCc1ccccc1)N[C@@H](C)C(=O)N1[C@H](C(=O)O)C[C@H]2CCC[C@@H]21,inactive
3,C=CCSC[C@@H]1Nc2cc(Cl)c(S(N)(=O)=O)cc2S(=O)(=O)N1,inactive
4,COC(=O)C1=C(C)NC(C)=C(C(=O)OCCN(C)Cc2ccccc2)[C@H]1c1cccc([N+](=O)[O-])c1,inactive
5,CC1(C)S[C@@H]2[C@H](NC(=O)C(N)c3ccccc3)C(=O)N2[C@H]1C(=O)O (stereo not given in full),inactive
6,COc1ccc(CNc2ncncc2-c2ccccc2CN(C)C)c(OC)c1,inactive
7,NCCC[C@H](N)CC(=O)N[C@H]1CNC(=O)[C@@H]([C@@H]2C[C@H](O)N=C(N)N2)NC(=O)/C(=C/NC(N)=O)NC(=O)[C@@H](CO)NC(=O)[C@@H](CO)NC1=O (β3hOrn-[Dap][dS][dS][ΔAla(Z-3-ureido)][X1]; lactam 1-C),inactive
8,NS(=O)(=O)c1cc2c(cc1Cl)N[C@@H](CC1CCCC1)NS2(=O)=O,inactive
9,CC(=O)O[C@H]1C[C@@]2(C)[C@H](C[C@@H](O)[C@H]3[C@@]4(C)CC[C@@H](O)[C@@H](C)[C@H]4CC[C@@]32C)C1=C(CCC=C(C)C)C(=O)O,inactive
10,O=C(N/N=C\c1ccc([N+](=O)[O-])o1)c1ccc(O)cc1,inactive
11,Clc1cnccn1,inactive
12,CCC(=O)OCC(=O)[C@@]1(OC(=O)CC)[C@H](C)C[C@@H]2[C@H]3CCC4=CC(=O)C=C[C@]4(C)[C@]3(Cl)[C@@H](O)C[C@@]21C,inactive
13,Clc1ccc([C@H](Cn2ccnc2)OCc2c(Cl)cccc2Cl)c(Cl)c1,inactive
14,CCCC[C@H](CC)CN1CN(C[C@@H](CC)CCCC)CC(C)(N)C1,inactive
15,CS(=O)(=O)c1ccc([C@H](O)[C@H](CF)NC(=O)C(Cl)Cl)cc1,inactive
16,COc1ccc(-c2cc(=O)c3c(O)cc(O)cc3o2)cc1,inactive
17,CC(=O)/C(C)=N\O,inactive
18,COc1ccc(C[C@@](C)(N)C(=O)O)cc1OC,inactive
19,Nc1c2ccccc2nc2c(O)cccc12,inactive
20,Cc1onc(-c2c(F)cccc2Cl)c1C(=O)N[C@H]1C(=O)N2[C@H]1SC(C)(C)[C@H]2C(=O)O,inactive

row,SMILES,Potency
1,CCOC(=O)C1=C(C)NC(C)=C(C(=O)OC)[C@@H]1c1cccc([N+](=O)[O-])c1,inactive
2,Cc1nccn1C[C@@H]1CCc2c(c3ccccc3n2C)C1=O,inactive
3,COCCOC(=O)C1=C(C)NC(C)=C(C(=O)OC(C)C)[C@H]1c1cccc([N+](=O)[O-])c1,inactive
4,O[C@H](c1cc(C(F)(F)F)nc2c(C(F)(F)F)cccc12)[C@H]1CCCCN1,inactive
5,O=c1cc(-c2cccc(O)c2)oc2cc(O)ccc12,inactive
6,CS(=O)(=O)c1ccc([C@H](O)[C@H](CO)NC(=O)C(Cl)Cl)cc1,inactive
7,C[C@@]12CC[C@@H]3c4ccc(O)cc4CC[C@H]3[C@H]1C[C@@H](O)[C@H]2O,inactive
8,C[C@H](CCC(=O)O)[C@H]1CC[C@@H]2[C@@H]3[C@@H](O)C[C@H]4C[C@@H](O)CC[C@@]4(C)[C@H]3CC[C@@]21C,inactive
9,C[C@@H]1[C@H](C)CC[C@@]2(C(=O)O)CC[C@]3(C)C(=CC[C@H]4[C@@]5(C)CC[C@@H](O)C(C)(C)[C@@H]5CC[C@@]43C)[C@@H]12,inactive
10,CO[C@@H]1C[C@H](O[C@H]2[C@@H](C)[C@H](O[C@@H]3O[C@@H](C)C[C@@H](N(C)C)[C@@H]3OC(C)=O)[C@H](C)C[C@]3(CO3)C(=O)[C@H](C)[C@H](OC(C)=O)[C@H](C)[C@H](C)OC(=O)[C@@H]2C)O[C@H](C)[C@@H]1OC(C)=O,inactive
11,C[C@@H](CN1c2ccccc2Sc2ccccc21)N(C)C,inactive
12,C[C@@H]1O[C@H](O[C@@H]2\C=C/C=C\C=C/C=C\C[C@H](C)OC(=O)/C=C\[C@H]3O[C@@H]3C[C@H](O)C[C@]3(O)C[C@@H](O)[C@@H](C(=O)O)[C@H](C2)O3)[C@@H](O)[C@H](N)[C@@H]1O (stereo in doubt),inactive
13,CCCCC[C@H](O)/C=C\[C@H]1[C@H](C/C=C\CCCC(=O)O)[C@@H](O)C[C@H]1O (tested in a mixture with another compound),inactive
14,CCN(CCCCOC(=O)c1ccc(OC)c(OC)c1)[C@@H](C)Cc1ccc(OC)cc1,inactive
15,C[N+]1(C)CC[C@@H](OC(=O)[C@@](O)(c2ccccc2)C2CCCC2)C1,inactive
16,C[C@@]1(O)CCOC(=O)C1,inactive
17,CC(C)CC(=O)N[C@H](C(=O)N[C@H](C(=O)N[C@@H](CC(C)C)[C@H](O)CC(=O)N[C@@H](C)C(=O)N[C@@H](CC(C)C)[C@H](O)CC(=O)O)C(C)C)C(C)C,inactive
18,C#C[C@@]1(O)CC[C@@H]2[C@@H]3CCC4=CC(=O)CC[C@@H]4[C@H]3CC[C@]21C,inactive
19,Cc1ccccc1N1C(=O)c2cc(S(N)(=O)=O)c(Cl)cc2N[C@H]1C,inactive
20,C[N+]1(C)CCC[C@H]1C(=O)[O-],inactive
